From PubChem
HTT cytoprotect – qHTS Multiplex Assay to Identify Dual Action Probes in a Cell Model of Huntington: Cytoprotection (ATP). PC12 HTT-Q103 induced, cytoprotection, ATP luminescence, 40 h. Potency, µM (highest dose often 56.4 µM), without a hit: cytoprotection (ATP increase), usual class: activators. actives 0.14% (n = 230,000). AID 1471, 2008; active = well fitted curve in the direction sought with a large enough effect; inconclusive = small, poorly fitted or top-dose-only effect, or another doubt; inactive = no such curve, though single readings can be large; an effect the other way counts as inactive or inconclusive; note: potency is the fitted concentration of half-maximal effect; % of control where 0% means no effect; nearly all actives have a fitted effect of over 45% in size
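Stable PC12 Q103-GFP cells in serum-supplemented, phenol red-free DMEM; induction by tebufenozide at 100 nM final; compound dose series; cell viability quantified luminescently from ATP.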
HPGD block – qHTS Assay for Inhibitors of HPGD (15-Hydroxyprostaglandin Dehydrogenase). 15-hydroxyprostaglandin dehydrogenase [NAD(+)] (Homo sapiens), P15428. purified HPGD, NADH fluorescence kinetic, PGE2 substrate. actives 4.3% (n = 150,000). Potency, µM, without a hit: at the top dose activity change, negative = inhibition, actives largely listed as inhibitors; note: potency is the fitted concentration of half-maximal effect; % is set by controls: 0 for no effect and ±100 for the full control effect
Target sequence (P15428 whole entry, looked up): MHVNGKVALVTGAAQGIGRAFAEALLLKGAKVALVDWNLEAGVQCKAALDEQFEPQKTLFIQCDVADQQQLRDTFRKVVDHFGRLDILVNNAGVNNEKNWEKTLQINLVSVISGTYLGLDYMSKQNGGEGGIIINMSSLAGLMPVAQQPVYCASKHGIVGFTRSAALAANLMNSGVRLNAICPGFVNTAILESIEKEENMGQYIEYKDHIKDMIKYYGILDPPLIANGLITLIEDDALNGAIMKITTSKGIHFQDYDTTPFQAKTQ
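20 nM HPGD preincubated 15 min at room temperature with compound in 50 mM Tris-HCl pH 8, 0.01% Tween 20. Started with 1 mM NAD+ and 30 uM prostaglandin E2; NADH fluorescence (360/450 nm) read 5 times over 30-s intervals, last minus first.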
ALDH1A1 inh – qHTS Assay for Inhibitors of Aldehyde Dehydrogenase 1 (ALDH1A1). Purified ALDH1A1, NADH fluorescence, propionaldehyde substrate. Potency, µM (doses to about 75.3 µM), without a hit: top-dose activity, negative = inhibition, actives largely listed as inhibitors. actives 7.3% (n = 220,000). AID 1030, 2008;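 note: potency is the fitted concentration of half-maximal effect; plate controls were no enzyme wells and a reference inhibitor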
HTT aggregate – qHTS Multiplex Assay to Identify Dual Action Probes in a Cell Model of Huntington: Aggregate Formation (GFP); PC12 HttQ103-GFP aggregates, Acumen cytometry, 40 h; Potency, µM (highest dose often 46.1 µM), inactives show at the top dose activity change, negative = inhibition, most hits filed as inhibitors; actives 1.1% (n = 220,000); active = well fitted curve in the direction sought with a large enough effect; inconclusive = small, poorly fitted or top-dose-only effect, or another doubt; inactive = no such curve, though single readings can be large; an effect the other way counts as inactive or inconclusive; note: potency is the fitted concentration of half-maximal effect; % is set by controls: 0 for no effect and ±100 for the full control effect; nearly all actives have a fitted effect of over 60% in size
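Using laser scanning cytometry, GFP-positive aggregates were counted after lysis of PC12 cells induced with 100 nM tebufenozide to express HTT exon 1 Q103–GFP. Compounds were tested in titration.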
CBFb RUNX1 block – qHTS Assay for Compounds Blocking the Interaction Between CBF-beta and RUNX1 for the Treatment of Acute Myeloid Leukemia; Runt-related transcription factor 1 (Homo sapiens) + Core-binding factor subunit beta …; Potency, µM (titrated, usually from 59.8 µM), inactives show at the top dose activity, negative = inhibition, most hits filed as inhibitors; AlphaScreen CBFb-His/RUNX1-biotin binding, biochemical; AID 1477, 2009; 230,000 tested, under 10 active; active = well fitted curve in the direction sought with a large enough effect; inconclusive = small, poorly fitted or top-dose-only effect, or another doubt; inactive = no such curve, though single readings can be large; an effect the other way counts as inactive or inconclusive; note: % of control where 0% means no effect
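Room-temperature protein-protein interaction test with 30 nM each of His-tagged CBF-beta and biotinylated RUNX1, 15 min with compound, then 90 min with nickel plus streptavidin beads. Signal read in AlphaScreen mode.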
JMJD2E inh – qHTS Assay for Inhibitors of Human Jumonji Domain Containing 2E (JMJD2E); Lysine-specific demethylase 4E (Homo sapiens), B2RXH2; Potency, µM (highest dose often 57.1 µM), inactives show at the top dose activity change, negative = inhibition, usual class: inhibitors; actives 1.6% (n = 230,000); JMJD2E catalytic domain, FDH-coupled NADH fluorescence (FDH is formaldehyde dehydrogenase); AID 2147, 2009;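 note: potency is the fitted concentration of half-maximal effect; 0% = wells with enzyme and -100% = buffer wells without enzyme; nearly all actives have a fitted effect of over 50% in size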
Target sequence (B2RXH2 1-337 limits assumed): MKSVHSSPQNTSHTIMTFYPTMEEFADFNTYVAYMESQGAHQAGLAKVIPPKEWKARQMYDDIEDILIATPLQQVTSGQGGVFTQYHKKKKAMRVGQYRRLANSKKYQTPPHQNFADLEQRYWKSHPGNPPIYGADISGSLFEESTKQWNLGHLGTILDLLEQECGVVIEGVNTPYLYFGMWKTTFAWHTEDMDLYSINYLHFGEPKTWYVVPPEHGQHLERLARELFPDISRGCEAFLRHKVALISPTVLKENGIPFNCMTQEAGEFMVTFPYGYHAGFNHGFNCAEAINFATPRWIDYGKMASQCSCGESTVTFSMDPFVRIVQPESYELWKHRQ
Numbers without * were called inactive; ? = inconclusive; nt = not tested or not shown; [ ] = remark or other dose. An excerpt weighted towards active compounds, which were near 9.8% of everything screened. Unless noted, calls come from the whole dose curve; as a rule, active = well fitted inhibition curve with a large enough effect (not every such curve was filed as active); inconclusive = small, poorly fitted or top-dose-only effect, or another doubt; inactive = no such curve, though single readings can be large or run the other way.

SMILES	HTT cytoprotect	HPGD block	ALDH1A1 inh	HTT aggregate	CBFb RUNX1 block	JMJD2E inh
CCOc1ccc(Br)cc1S(=O)(=O)Nc1ccc(C(=O)Nc2ccccc2OC)cc1	1%[0.074 µM]	-29%	16µM*	14%	5%	2%
FC(F)(F)c1ccccc1NC(=S)NN=C1CCCCCC1	-113%	nt	28µM*	26%	-3%	?
CCC(=O)Nc1cc(-c2nn(C)c(=O)c3ccccc23)ccc1N1CCOCC1	-14%	-12%	?	-3%	-2%	-4%
CCOC(=O)N=Nc1c(O)n(Cc2ccccc2)c2ccccc12	-11%	nt	8.9µM*	15%	-1%	-11%
O=C(/C=C/c1cccc(Cl)c1)c1nc2ccccc2[nH]1	6%	?	2.2µM*	-3%	-3%	0%
COc1ccc(S(=O)(=O)N(Cc2ccccc2)Cc2nc3ccccc3c(=O)[nH]2)cc1	-26%	-4%	6.3µM*	-14%	8%	7%
CCOC(=O)CNS(=O)(=O)c1cc(-c2n[nH]c(=O)c3ccccc23)ccc1C	2%	3.5µM*	14µM*	-1%	4%	-4%
CC(C)C12CN3CC(C(C)C)(CN(C1)C3c1ccc3c(c1)OCO3)C2=O (configuration not stated)	9%[1.9 µM]	3%	7.9µM*	8%	1%	10%
COC(=O)CCC(=O)Nc1sc(C)c(C)c1C(N)=O	11%	14µM*	13µM*	-1%	-3%	-13%
CC(Oc1ccc(Cl)cc1Cl)C(=O)N/N=C1\CCCc2ccccc21 (configuration not stated)	19%	-25%	-7%	-2%	-2%	7%
Cc1cccc(OCC(=O)Nc2ccc(S(=O)(=O)N3CCCC3)cc2)c1	5%	-11%	?	-5%	2%	8%
C=CCNC(=O)/C(C#N)=C/c1ccc(OS(=O)(=O)c2ccc(C)cc2)c(OC)c1	nt	28µM*	25µM*	21%	6%	-9%
Cc1ccc(S(=O)(=O)/C(C#N)=C/c2c(N3CCC(C(N)=O)CC3)nc3ccccn3c2=O)cc1	-4%	25µM*	?	4%	-2%	4%
COCCn1c(SCC(=O)N2CCCc3ccccc32)nc2ccccc2c1=O	-14%	-7%	25µM*	2%	3%	1%
Cc1ccc(C(=O)CSc2cnc3ccccc3n2)cc1C	nt	22µM*	22µM*	-3%	5%	-3%
COC(=O)/C(=C/c1ccco1)NC(=O)c1ccccc1	26%[0.074 µM]	-9%	-3%	4%	0%	19%
COc1ccc(NC(=O)COC(=O)c2ccc(S(=O)(=O)N(C)c3ccccc3OC)cc2)c(OC)c1	-66%	nt	7.1µM*	-2%	2%	3%
CC(C)c1ccc(-n2c(-c3ccccc3)c[n+]3c2CCc2ccccc2-3)cc1	-54%[10 µM]	nt	?	1.6µM*	3%	3%
COc1ccc2c(c1)nc(NCCCO)n2Cc1ccccc1	19%[10 µM]	nt	nt	10%[9.22 µM]	2%	1%
CCOc1ccc(C)cc1S(=O)(=O)N1CCCCC1	6%[0.074 µM]	0%	13%	-13%	7%	9%
CC1=NN(C(N)=S)C(=O)C1N=Nc1ccccc1C (configuration not stated)	19%[10 µM]	-26%	5µM*	-14%	-2%	6%
CCCc1cc(=O)oc2c3c(c4c(c12)OC(C)(C)C=C4)OC(C)C(C)C3O (configuration not stated)	8%[10 µM]	nt	?	15%[9.22 µM]	17%	-8%
CC(=O)c1cnn(-c2c(Cl)cc(Cl)cc2Cl)c1C	0%[10 µM]	nt	nt	1%[9.22 µM]	-3%	3%
COc1ccc(CC(NC(C)=O)C(=O)NC2CCN(c3nnnn3-c3ccccc3)CC2)cc1 (configuration not stated)	-16%[10 µM]	-8%	2.5µM*	18%	0%	8%
CC1Cc2ccccc2N1C(=O)CSc1nnnn1C (configuration not stated)	-15%	3%	-4%	15%[9.22 µM]	4%	13%
SMILES	HTT cytoprotect	HPGD block	ALDH1A1 inh	HTT aggregate	CBFb RUNX1 block	JMJD2E inh
O=C(CSc1nnc(-c2ccco2)n1-c1ccccc1)N1CCN(C(=O)c2ccco2)CC1	10%[10 µM]	-18%	?	1%	6%	-2%
COc1ccc(CN(C(=O)c2cnccn2)C(C(=O)Nc2ccc(F)cc2)c2ccccc2)cc1 (configuration not stated)	21%[10 µM]	-9%	10µM*	-9%	9%	6%
Cc1ccc(S(=O)(=O)N(C)Cc2ccc(C(=O)N/N=C3\CCCC(=O)C3)cc2)cc1	26%[10 µM]	-17%	?	-7%	-8%	?
CN(C)CCCN(C(=O)c1ccc2c(c1)CCCC2)c1nc2ccc(Cl)cc2s1	-10%[10 µM]	-17%	14µM*	-23%	-5%	-3%
Cc1ccc(C(=O)ONc2ccc(N=NC(=O)c3ccccc3O)cc2)cc1	-14%[10 µM]	28µM*	?	8%	0%	?
O=C(NC12CC3CC(CC(C3)C1)C2)c1cc([N+](=O)[O-])ccc1N1CCOCC1	-7%[10 µM]	nt	13µM*	-10%[9.22 µM]	7%	-1%
COC(=O)Nc1ccc(S(=O)(=O)NCc2ccccn2)cc1	-8%	nt	3%	-14%	11%	6%
Cc1ccc(C(=O)ONc2ccc(N=O)cc2)cc1	37%[10 µM]	-6%	?	2%	4%	3%
Cc1ccc(NC(=O)Cn2cnc3cc([N+](=O)[O-])ccc3c2=O)c(Cl)c1	-2%[10 µM]	nt	2.8µM*	19%[9.22 µM]	?	1%
O=C(CCC1CCCN(C(=O)c2ccsc2)C1)N1CCN(c2ccccn2)CC1 (configuration not stated)	17%[10 µM]	nt	nt	0%[9.22 µM]	1%	?
NNC(=O)CS(=O)(=O)CS(=O)(=O)CC(=O)NN	9%[10 µM]	nt	?	4%[9.22 µM]	-8%	46%
O=C(c1ccc(N2CCCCS2(=O)=O)cc1)N1CCN(c2ccc(N3CCOCC3)nn2)CC1	23%[10 µM]	?	?	-6%	-4%	?
Cc1ccc(C(=O)Nc2sc(C(=O)N(C)C)c(C)c2C#N)cc1	4%[10 µM]	-14%	-15%	8%	7%	-5%
CCc1cc(-c2n[nH]c(=S)n2-c2ccccc2C)cs1	-18%	?	8.9µM*	-9%	-7%	4%
Cc1ccc(C(=O)OCc2c(C)noc2C)cc1NC(=O)c1ccco1	-48%	nt	-8%	-22%	-1%	-5%
CSCCCNC(=S)N1CCc2ccccc2C1	-16%	nt	?	-17%	2%	8%
Cn1c(=O)c2c(nc(CN3CCN(C(=O)c4ccco4)CC3)n2Cc2cccc(Cl)c2)n(C)c1=O	-9%	-2%	14µM*	10%	5%	3%
CN(Cc1ccccc1)C(=O)c1nc2ccccn2c1CNCCOc1cccnc1	-4%[10 µM]	nt	25µM*	-3%[9.22 µM]	-9%	-12%
